Laboratory results reported in PubChem BioAssay (NCATS).
Some of the results follow. Results filed as inconclusive are left out. Activity calls are given as the source filed them. The call rests on the fitted dose curve; in most records, active means well fitted cell-killing curve with a large enough effect; inconclusive means small, poorly fitted or top-dose-only effect, or effect the other way, or another doubt; inactive means no such curve, though single readings can be large or run the other way.

Assay: qHTS screen for small molecules that inhibit ELG1-dependent DNA repair: Hit Confirmation with 5FU Viability (AID 624250)
Conditions: cell viability with 5-FU; series mostly up to 46.1 µM; activity change, negative = viability loss: at the top concentration
Source text: Cancer cells divide rapidly compared to normal cells in the body. During cell division, cancer cells need to duplicate their genome by DNA replication. The failure of genome duplication leads to cancer cells' death. Therefore, inhibitors of DNA replication could specifically kill cancer cells. Based on this concept, many chemotherapeutic agents were developed and have been used to treat cancer patients. However, there are a limited number of agents available in the clinical setting, and some of those that do exist have low efficacy and severe side effects. Therefore, if we can find the compounds that effectively block DNA replication either by directly damaging DNA or by inhibiting other cellular mechanisms, the options for cancer treatment will be broadened. With this in mind, we developed a quantitative high-throughput ELG1-luciferase reporter gene assay. Small molecules that specifically block ELG1 function in response to DNA damage can be identified by monitoring the suppression of luciferase activity. Since ELG1 defines a pathway for repairing DNA damage, agents blocking ELG1 function can be used to sensitize cancer cells to chemotherapeutic agents whose mechanism of action involves the induction of DNA damage.
NIH Molecular Libraries Probe Production Network [MLPCN]
NIH Chemical Genomics Center [NCGC]
Assay Provider: Kyungjae Myung, NHGRI, NIH
ELG1-luc HEK293T cells will be seeded in 1536-well plates at a density of 2,000 cells/well. Approximately 5 hours after plating, compounds will be added to the plate by pin tool transfer and 5-fluorouridine will be added by FRD dispenser (final concentration of 5-fluorouridine =10 µM). 16 hours following the addition of the compounds, cell viability will be measured using Cell Titer Glo.
On the % scale 0 is the no-effect control and ±100 the full control effect; potency means the concentration at half of the fitted maximal effect.

Compound	activity change, negative = viability loss	Potency
Cc1nnc(N/N=C/c2ccccn2)[nH]c1=O	-3.65% (inactive)	
COc1ccc(S(=O)(=O)Nc2ccc3oc(C)c(C(C)=O)c3c2)cc1	-1.98% (inactive)	
OCCCNc1nccc(-c2cc(Nc3cccc(Cl)c3)ncn2)n1	6% (inactive)	
COc1ccc(NS(=O)(=O)c2ccc(Oc3c(C#N)cccc3C#N)cc2)cc1	10.7% (inactive)	
Clc1ccc2nc(-c3ccccc3)nc(C(Cl)Cl)c2c1	-10.6% (inactive)	
C[C@@H]1C[C@H]2CC[C@H](O2)[C@H](C)C(=O)O[C@@H](C)C[C@@H]2CC[C@@H](O2)[C@@H](C)C(=O)O[C@H](C)C[C@H]2CC[C@H](O2)[C@H](C)C(=O)O[C@@H](C)C[C@@H]2CC[C@@H](O2)[C@@H](C)C(=O)O1	-10.2% (inactive)	
COc1cc(N)c(Cl)cc1C(=O)OCC(=O)c1ccc2c(c1)NC(=O)CO2	-1.75% (inactive)	
COc1ccc(Nc2cc(=O)oc3ccccc23)cc1	-7.76% (inactive)	
CC(C)(CNC(=O)c1ccc(Cl)c(S(=O)(=O)N2CCc3ccccc3C2)c1)N1CCOCC1	-8.03% (inactive)	
COc1ccccc1C(=O)Nc1ccc(C)c(S(=O)(=O)N2CCCCC2)c1	1.7% (inactive)	
O=C(C1CCCN(S(=O)(=O)c2ccccc2)C1)N1CCN(c2ccc(F)cc2)CC1 (stereo unspecified)	-2.54% (inactive)	
CC(=O)[O][Sn]([c]1ccccc1)([c]1ccccc1)[c]1ccccc1		2810 nM (active)
CCc1ccc(N(CC)c2ncnc3nc[nH]c23)cc1	-3.52% (inactive)	
NC(=O)c1sc2nc3c(c(-c4ccccc4)c2c1N)CCC3	15.6% (inactive)	
COc1ccc(CNc2ncnc3ccccc23)cc1	-1.98% (inactive)	
CC(=O)c1c(C)n(-c2ccc(C)cc2)c2ccc(O)cc12	-2.04% (inactive)	
